The record followed here is ChEMBL document CHEMBL2218924, “A broad activity screen in support of a chemogenomic map for kinase signalling research and drug discovery” (Biochem J, 2013).

The target of experiment [1] is T1, Serine/threonine-protein kinase TAO3 (Homo sapiens) (UniProt Q9H2K8).
T1 sequence (whole entry): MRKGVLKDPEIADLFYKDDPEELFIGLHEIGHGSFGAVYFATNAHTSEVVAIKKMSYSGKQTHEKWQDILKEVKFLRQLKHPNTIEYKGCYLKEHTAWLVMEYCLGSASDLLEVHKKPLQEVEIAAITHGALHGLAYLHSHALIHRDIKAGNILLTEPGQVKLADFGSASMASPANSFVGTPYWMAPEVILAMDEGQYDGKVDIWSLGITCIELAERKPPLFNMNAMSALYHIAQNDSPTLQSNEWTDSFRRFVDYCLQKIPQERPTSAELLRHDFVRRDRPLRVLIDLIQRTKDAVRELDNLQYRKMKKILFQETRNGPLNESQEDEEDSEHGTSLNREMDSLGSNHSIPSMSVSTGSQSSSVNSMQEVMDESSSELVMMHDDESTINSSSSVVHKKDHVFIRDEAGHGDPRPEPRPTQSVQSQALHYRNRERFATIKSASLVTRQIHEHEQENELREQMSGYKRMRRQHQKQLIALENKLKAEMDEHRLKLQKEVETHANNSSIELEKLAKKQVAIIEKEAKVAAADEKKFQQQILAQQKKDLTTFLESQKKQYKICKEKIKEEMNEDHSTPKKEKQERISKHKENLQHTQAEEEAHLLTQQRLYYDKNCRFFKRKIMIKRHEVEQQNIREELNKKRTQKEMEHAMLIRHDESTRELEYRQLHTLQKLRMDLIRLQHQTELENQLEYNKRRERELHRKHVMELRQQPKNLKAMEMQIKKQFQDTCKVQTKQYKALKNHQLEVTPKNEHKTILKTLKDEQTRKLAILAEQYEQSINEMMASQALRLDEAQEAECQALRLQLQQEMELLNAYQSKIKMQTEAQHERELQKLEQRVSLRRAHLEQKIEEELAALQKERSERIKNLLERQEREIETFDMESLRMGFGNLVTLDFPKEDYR
The settings on record: at 10 µM.

The target in experiment [2] is T2, Serine/threonine-protein kinase TBK1 (Homo sapiens) (UniProt Q9UHD2).
T2 sequence (whole entry): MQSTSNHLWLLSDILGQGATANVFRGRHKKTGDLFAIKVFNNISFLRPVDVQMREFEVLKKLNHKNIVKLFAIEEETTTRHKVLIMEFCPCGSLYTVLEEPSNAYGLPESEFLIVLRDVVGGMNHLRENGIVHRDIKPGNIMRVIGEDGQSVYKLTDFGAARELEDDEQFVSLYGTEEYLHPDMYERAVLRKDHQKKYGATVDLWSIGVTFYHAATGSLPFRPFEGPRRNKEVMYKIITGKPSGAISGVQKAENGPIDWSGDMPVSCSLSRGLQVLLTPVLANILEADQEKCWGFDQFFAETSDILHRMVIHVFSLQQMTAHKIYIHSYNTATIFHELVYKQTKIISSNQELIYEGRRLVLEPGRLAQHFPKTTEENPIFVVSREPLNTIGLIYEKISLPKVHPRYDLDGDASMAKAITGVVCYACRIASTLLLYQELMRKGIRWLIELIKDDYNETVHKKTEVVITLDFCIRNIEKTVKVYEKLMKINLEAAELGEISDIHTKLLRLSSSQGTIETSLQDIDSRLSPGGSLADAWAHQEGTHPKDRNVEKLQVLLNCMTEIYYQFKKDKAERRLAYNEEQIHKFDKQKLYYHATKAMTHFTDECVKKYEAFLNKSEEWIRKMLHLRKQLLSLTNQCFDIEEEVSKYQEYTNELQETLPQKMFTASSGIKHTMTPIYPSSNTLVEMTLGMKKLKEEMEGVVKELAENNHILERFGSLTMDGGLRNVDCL
The settings on record: at 1 µM.

Experiment [3] has as its target T2, Serine/threonine-protein kinase TBK1 (Homo sapiens). The settings on record: at 10 µM.
In experiment [4] the target is T3, TGF-beta receptor type-1 (Homo sapiens) (UniProt P36897).
T3 sequence (whole entry): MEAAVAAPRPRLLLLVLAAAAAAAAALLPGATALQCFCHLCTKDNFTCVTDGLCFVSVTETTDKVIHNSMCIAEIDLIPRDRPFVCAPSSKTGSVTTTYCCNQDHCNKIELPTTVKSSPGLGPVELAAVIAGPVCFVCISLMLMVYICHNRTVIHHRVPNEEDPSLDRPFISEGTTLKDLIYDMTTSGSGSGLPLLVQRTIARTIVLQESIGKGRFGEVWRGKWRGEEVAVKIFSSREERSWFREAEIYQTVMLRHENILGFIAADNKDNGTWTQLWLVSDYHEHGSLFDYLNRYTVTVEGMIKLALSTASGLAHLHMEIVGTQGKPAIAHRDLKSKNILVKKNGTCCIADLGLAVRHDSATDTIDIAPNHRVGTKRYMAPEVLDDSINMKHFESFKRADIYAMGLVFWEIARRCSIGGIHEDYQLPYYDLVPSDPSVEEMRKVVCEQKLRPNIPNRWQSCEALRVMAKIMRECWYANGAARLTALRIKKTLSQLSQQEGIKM
The settings on record: at 1 µM.

Experiment [5] deals with T3, TGF-beta receptor type-1 (Homo sapiens). The settings on record: at 10 µM.
Experiment [6] has as its target T4, Inhibitor of nuclear factor kappa-B kinase subunit alpha (Homo sapiens) (UniProt O15111).
T4 sequence (whole entry): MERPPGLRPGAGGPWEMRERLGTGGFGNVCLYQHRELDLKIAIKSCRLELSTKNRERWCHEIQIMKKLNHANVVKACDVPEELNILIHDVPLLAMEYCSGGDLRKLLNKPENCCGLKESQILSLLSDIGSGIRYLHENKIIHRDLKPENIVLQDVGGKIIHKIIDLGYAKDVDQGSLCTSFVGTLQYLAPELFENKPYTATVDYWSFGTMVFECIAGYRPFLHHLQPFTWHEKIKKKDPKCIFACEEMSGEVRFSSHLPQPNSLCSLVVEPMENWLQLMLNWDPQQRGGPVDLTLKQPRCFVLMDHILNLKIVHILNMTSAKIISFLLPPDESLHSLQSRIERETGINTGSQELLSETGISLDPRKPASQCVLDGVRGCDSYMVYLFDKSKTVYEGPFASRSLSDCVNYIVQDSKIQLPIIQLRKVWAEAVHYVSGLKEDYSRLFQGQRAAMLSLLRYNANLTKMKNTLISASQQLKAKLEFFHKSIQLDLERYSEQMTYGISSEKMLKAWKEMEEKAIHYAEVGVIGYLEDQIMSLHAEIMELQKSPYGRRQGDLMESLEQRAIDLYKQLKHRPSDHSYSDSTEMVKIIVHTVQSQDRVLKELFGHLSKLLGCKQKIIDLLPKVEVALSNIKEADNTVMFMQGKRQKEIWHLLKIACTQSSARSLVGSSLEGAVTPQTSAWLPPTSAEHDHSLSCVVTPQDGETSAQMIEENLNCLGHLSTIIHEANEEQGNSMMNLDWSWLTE
The settings on record: at 1 µM.

For experiment [7], the target named is T4, Inhibitor of nuclear factor kappa-B kinase subunit alpha (Homo sapiens). The settings on record: at 10 µM.
For experiment [8], the target named is T5, Inhibitor of nuclear factor kappa-B kinase subunit beta (Homo sapiens) (UniProt O14920).
T5 sequence (whole entry): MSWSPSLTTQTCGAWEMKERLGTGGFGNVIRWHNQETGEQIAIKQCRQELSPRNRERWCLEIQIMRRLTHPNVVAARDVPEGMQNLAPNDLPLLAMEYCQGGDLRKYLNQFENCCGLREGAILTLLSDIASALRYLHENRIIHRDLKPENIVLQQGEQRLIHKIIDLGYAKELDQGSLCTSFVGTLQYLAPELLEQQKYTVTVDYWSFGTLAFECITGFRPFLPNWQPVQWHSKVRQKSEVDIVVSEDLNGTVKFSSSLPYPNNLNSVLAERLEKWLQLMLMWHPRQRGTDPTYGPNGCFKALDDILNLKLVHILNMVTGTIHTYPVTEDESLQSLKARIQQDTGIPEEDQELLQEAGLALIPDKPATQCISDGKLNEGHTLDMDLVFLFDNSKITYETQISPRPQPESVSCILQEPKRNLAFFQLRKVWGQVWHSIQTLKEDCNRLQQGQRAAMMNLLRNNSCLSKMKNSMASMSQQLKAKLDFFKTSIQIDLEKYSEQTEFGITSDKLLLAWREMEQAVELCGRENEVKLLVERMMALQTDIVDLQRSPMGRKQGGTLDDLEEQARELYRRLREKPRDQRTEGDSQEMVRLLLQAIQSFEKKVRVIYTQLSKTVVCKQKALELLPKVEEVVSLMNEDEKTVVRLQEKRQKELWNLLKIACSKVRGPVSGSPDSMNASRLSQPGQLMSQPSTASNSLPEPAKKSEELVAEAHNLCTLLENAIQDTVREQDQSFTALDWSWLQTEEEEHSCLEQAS
The settings on record: at 1 µM.

The target of experiment [9] is T5, Inhibitor of nuclear factor kappa-B kinase subunit beta (Homo sapiens). The settings on record: at 10 µM.

Turning to `O=C(c1cc2cc(O)ccc2[nH]1)c1cc2cc(O)ccc2[nH]1`, the residual activity – broadly, the signal under treatment as a percentage of the control signal – in experiment [1] stood at 22%; in experiment [2], 16%; in experiment [3], 2%; in [4] it was 79%; in experiment [5] it was 80%; in [6], 109%. Further, the residual activity came out at 77% in [7], 70% in experiment [8] and 34% in experiment [9].
